Results filed as inconclusive are left out. A number with no mark means an inactive call. Active and inactive are the calls of the source. Calls come from the whole dose curve; as a rule, active = well fitted inhibition curve with a large enough effect; inconclusive = small, poorly fitted or top-dose-only effect; inactive = flat fitted curve, though single readings scatter.
The molecules below were run on HEK293 (assay: Cytotoxic Profiling of Annotated Libraries Using Quantitative High-Throughput Screening (AID 1296008; note: nearly all actives have a fitted effect of over 60% in size)). Details: Five cell lines viability, CellTiter-Glo ATP luminescence, 48-72 h; max response: hits give low values.
Outline: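 Cells exposed to compounds for 48 or 72 hr at 37 degrees Celsius. Viability read as ATP-coupled luminescence with CellTiter-Glo after 10 min at room temperature.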
`CCOC(=O)c1sc(NC(=O)[C@H](C(C)C)n2c(=O)[nH]c3ccccc3c2=O)nc1C` gave a max response of -9.44%.
With `O=C(O)c1ccccc1NCCc1ccccc1` the max response was 1.97%.
For `COc1cc(O)c2c(c1)C1=C[C@H](O)[C@@H](O)C[C@]1(C)OC2=O`, the outcome was “inactive”.
`CC[C@]12C=CCN3CC[C@@]4(c5cc([C@@]6(C(=O)OC)C[C@H]7C[C@@H](C(C)(F)F)CN(Cc8c6[nH]c6ccccc86)C7)c(OC)cc5N(C)[C@H]4[C@@](O)(C(=O)OC)[C@@H]1OC(C)=O)[C@@H]32` was tested, and the Potency was 0.172 µM (active).
In the case of `COC1/C=C/C(C)(O)C(SCC(N)C(=O)O)CC(=O)OC(C)C(C)CC/C=C/1C` (centres undefined), the outcome is reported as “inactive”.
`CN1CCN(c2ccc(C(=O)Nc3n[nH]c4ccc(Cc5cc(F)cc(F)c5)cc34)c(NC3CCOCC3)c2)CC1` was tested, and the Potency was 7.41 µM (active).
For `C=CC(=O)N1CCN(C(=O)CNc2cc(I)c(Cl)cc2O)CC1`, the Potency was 13 µM (active).
For `CN(C)c1ccc2c(c1)OC(N)=C(C#N)C2c1cccc(C(F)(F)F)c1` (centres undefined), the Potency was 0.184 µM (active).
With `COc1ccc2[nH]c3c(-c4cccc5ccccc45)nccc3c2c1` the Potency was 1.3 µM (active).
With `O=C(N/N=C/c1ccc(O)c(O)c1)c1cc2ccccc2cc1O` the outcome was “inactive”.
For `CC(C)[C@@H](CS(=O)(=O)C(C)C)N1C(=O)[C@@](C)(CC(=O)O)C[C@H](c2cccc(Cl)c2)[C@H]1c1ccc(Cl)cc1`, the Potency was 16.6 µM (active).
For `COc1ccc(-n2[nH]c(=O)c3[nH]c4cc(Cl)ccc4c(=O)c3c2=O)c(C)c1`, the outcome was “inactive”.
Work on `CCCCCCOc1cc2c(cc1N(C)c1ncc(C(=O)O)cn1)C(C)(C)CCC2(C)C` yielded a max response of 3.1%.
`COc1cc2nc(N3CCC(N4CCCCC4)CC3)nc(NC3CCCCCC3)c2cc1OC` was tested, and the Potency was 5.17 µM (active).
With `CCNC(=O)Nc1ncc(-c2cc(-c3c(C)cc(OC)cc3C)nc(-c3cnccn3)n2)s1` the outcome was “inactive”.
For `Cc1ccc(N)cc1O`, the Potency was 43.3 µM (active).
Molecule `CCNCc1nc2c(N)nc3ccccc3c2n1CC(C)(C)O` has a max response of -9.18%.
`O=C(CO)[C@@H](O)[C@H](O[C@@H]1O[C@H](CO)[C@H](O)[C@H](O)[C@H]1O)[C@H](O)CO` was tested, and the outcome was “inactive”.
`CCN(Cc1cccnc1)C(=O)CN(c1ccc(OC)nc1)S(=O)(=O)c1ccccc1C` was tested, and the outcome was “inactive”.
In the case of `Cn1cc(-c2ccc3nnc(Sc4ccc5nn(C)cc5c4)n3n2)cn1`, the outcome is reported as “inactive”.
Work on `CCC(C(=O)O)c1ccc(N2Cc3ccccc3C2=O)cc1` (centres undefined) yielded a max response of -2.44%.
`CC(C)[C@@](C)(O)[C@@H]1CN(c2nc(-c3[nH]nc4ncccc34)c(F)cc2Cl)CCN1` was tested, and the Potency was 13 µM (active).
In the case of `Cc1ccccc1NC(=O)Nc1ccc(CC(=O)N(C)[C@@H](CC(C)C)C(=O)NCC[C@H](NC(=O)[C@@H]2CCCN2S(=O)(=O)c2cc(Cl)cc(Cl)c2)C(=O)O)cc1`, the outcome is reported as “inactive”.
`C[C@@H]1CCC2C(C)(C)[C@H](O)CC[C@]2(C)[C@@]12Cc1c(O)cc3c(c1O2)CN([C@@H](CCC(=O)O)C(=O)O)C3=O` (some centres undefined) was tested, and the outcome was “inactive”.
For `C[C@H]1Oc2cc(cnc2N)-c2c(nn(C)c2C#N)CN(C)C(=O)c2ccc(F)cc21`, the max response was -113%.
For `CCOCCOC(=O)/C=C/c1ccc(OC)cc1`, the outcome was “inactive”.
`Nc1nc2c(ncn2[C@@H]2O[C@@H]3COP(=O)(O)O[C@H]3[C@H]2O)c(=O)[nH]1` gave a max response of -4.75%.
For `CC1CCCCN1S(=O)(=O)c1ccc(N2CCCC2=O)cc1` (centres undefined), the outcome was “inactive”.
With `Cc1ccc(-c2c(C(=O)CF)n(CCCO)c3ncnc(N)c23)cc1` the outcome was “inactive”.
`O=C(O)[C@H](Cc1ccc(Nc2nccc3ccncc23)cc1)NC1=C(Br)C(=O)C12CCCCC2` showed a max response of -11.7%.
`COC(=O)CC(C)(O)CC(=O)OCc1ccc(O[C@@H]2O[C@H](CO)[C@@H](O)[C@H](O)[C@H]2O)cc1` (some centres undefined) was tested, and the outcome was “inactive”.
`O=C(O)c1c(O)c(-c2ccccc2)nc2ccccc12` was tested, and the max response was -11.2%.
In the case of `COc1ccc(N(C)c2nc(C)nc3ccccc23)cc1`, the Potency is reported as 0.0073 µM (active).
For `Cc1cccc(-c2[nH]c(Cc3cccc(C(N)=O)c3)nc2-c2ccc3nccnc3c2)n1`, the outcome was “inactive”.
In the case of `Nc1ccccc1N`, the Potency is reported as 17.2 µM (active).
In the case of `c1ccc(-c2csc(N3CCOCC3)n2)cc1`, the outcome is reported as “inactive”.
With `CC(=O)O[C@@H]1[C@@H](O)[C@H](O[C@H]2CC[C@]34C[C@]35CC[C@]3(C)[C@@H]([C@@]6(C)CC[C@@H](C(C)(C)O)O6)[C@@H](O)C[C@@]3(C)[C@@H]5C[C@H](O[C@@H]3O[C@H](CO)[C@@H](O)[C@H](O)[C@H]3O)[C@H]4C2(C)C)OC[C@H]1O` the max response was -2.54%.
With `C=C1C[C@@]23CCC4[C@@](C)(CCC[C@@]4(C)C(=O)OC)C2CC[C@@H]1C3` (some centres undefined) the outcome was “inactive”.
With `CC(C)N(CCCCOCC(=O)NS(C)(=O)=O)c1cnc(-c2ccccc2)c(-c2ccccc2)n1` the outcome was “inactive”.

Reference: PubChem BioAssay (NCATS)
% is set by controls: 0 for no effect and ±100 for the full control effect; potency is the fitted concentration of half-maximal effect.
